# Shown is part of a subset that was picked to be rich in hits.
# LmPK inh: blocks Leishmania mexicana pyruvate kinase activity; purified LmPK, Kinase-Glo ATP luminescence, 1 h; Potency, µM (series often up to 57.5 µM), for inactives: at the top dose activity change, negative = inhibition, most hits filed as inhibitors; 0.37% of 290,000 active; further: potency means the concentration at half of the fitted maximal effect; on the % scale 0 is the no-effect control and ±100 the full control effect
# Target sequence (Q27686 whole entry, looked up): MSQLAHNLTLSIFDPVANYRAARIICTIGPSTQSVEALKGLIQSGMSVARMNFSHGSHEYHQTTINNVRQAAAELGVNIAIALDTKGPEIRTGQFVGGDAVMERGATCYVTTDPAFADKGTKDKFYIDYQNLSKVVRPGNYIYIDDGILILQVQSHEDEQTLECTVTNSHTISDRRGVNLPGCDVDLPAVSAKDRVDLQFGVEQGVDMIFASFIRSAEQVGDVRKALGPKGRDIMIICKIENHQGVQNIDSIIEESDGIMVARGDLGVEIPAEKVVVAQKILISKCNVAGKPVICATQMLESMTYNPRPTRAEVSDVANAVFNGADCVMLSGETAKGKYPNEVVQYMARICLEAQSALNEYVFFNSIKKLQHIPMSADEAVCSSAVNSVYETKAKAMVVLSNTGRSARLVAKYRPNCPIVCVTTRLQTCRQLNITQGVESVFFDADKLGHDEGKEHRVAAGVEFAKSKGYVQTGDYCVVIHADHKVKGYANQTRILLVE
#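 Screened at intermediate enzyme activity to detect both inhibitors and activators: LmPK at 0.1 nM, with a 0.5 nM enzyme column as activation reference. PEP 0.5 mM, ADP 0.1 mM; ATP detected by luminescence after 1 h.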
# RE007 growth inh: less growth of the S. pombe RE007 Vpr strain; S. pombe RE007 Vpr strain, BacTiter-Glo ATP luminescence, 24 h; Potency, µM (doses to about 92.2 µM), for the others: at the top dose activity change, negative = less growth, actives largely listed as inhibitors; 0.21% of 360,000 active; AID 651644; active means well fitted falling curve with a large enough effect; inconclusive means small, poorly fitted or top-dose-only effect; inactive means no such curve, though single readings can be large or run the other way; further: potency means the concentration at half of the fitted maximal effect; on the % scale 0 is the no-effect control and ±100 the full control effect; nearly all actives have a fitted effect of over 50% in size
#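 Fission yeast strain RE007, carrying one chromosomally integrated HIV-1 vpr copy, was seeded at OD 0.01 in PMG+AL medium with 23 nL pinned compound. After 24 h at 30 °C and 99% humidity, viability was read by BacTiter-Glo luminescence.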
# Giardia FBPA inh: inhibitors of Giardia lamblia fructose-1,6-bisphosphate aldolase. A8B2U2. purified Giardia FBPA. Potency, µM (series often up to 59.6 µM), for inactives: top-dose activity, negative = inhibition, usual class: inhibitors. 0.71% of 290,000 active; further: potency means the concentration at half of the fitted maximal effect; on the % scale 0 is the no-effect control and ±100 the full control effect; nearly all actives have a fitted effect of over 55% in size
#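 Giardia FBPA (40 nM reagent) was preincubated 10 min at RT with compound (up to 57.5 uM final), then substrate plus GAPDH/TPI/NAD/arsenate coupling system with diaphorase/resazurin was added; resorufin fluorescence (525/598 nm) was read after 20 min.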
# Tb PYK inh: T. brucei pyruvate kinase inhibition; Q57TT1; TbPYK enzyme, Kinase-Glo Plus ATP luminescence, 45 min; Potency, µM (series often up to 76.8 µM), without a hit: top-dose activity, negative = inhibition, usual class: inhibitors; 0.12% of 410,000 active; further: potency means the concentration at half of the fitted maximal effect; on the % scale 0 is the no-effect control and ±100 the full control effect; nearly all actives have a fitted effect of over 50% in size
#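 Luminescent Kinase-Glo Plus end-point after 45 min room-temperature reaction of T. brucei pyruvate kinase started with 130 uM ADP (final). Buffer TEA 50 mM pH 7.2 with KCl, MgCl2, BSA, Tween-20; titration-based qHTS with fitted concentration-effect curves.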
# Cycloheximide cs: counter-screen for Shiga toxin inhibitors: cycloheximide protein synthesis inhibition; cell reporter, cycloheximide protein synthesis inhibition counterscreen; max response, %; 12% of 300,000 active; AID 2314; in the data active means max response mostly above about 13%, no sharp cut-off; inactive means mostly below about 14%; further: read at 38.3 µM for the half of the compounds with a filed dose; 0% is about no effect
# Shiga inhibitor: Shiga toxin inhibition; 9.2% of 290,000 active; inhibition, % at 38.7 µM; Vero cells, Shiga toxin protein synthesis inhibition reporter; AID 2315; in the data active means inhibition mostly above about 28%, no sharp cut-off; inactive means mostly below about 43%; further: 0% is about no effect
# * hit, by the source's call; u = inconclusive; x = no result shown; + = active, no number; [ ] = another dose, or the depositor's remark. Unless noted, the call rests on the fitted dose curve; in most records, active means well fitted curve in the direction sought with a large enough effect; inconclusive means small, poorly fitted or top-dose-only effect, or another doubt; inactive means no such curve, though single readings can be large; an effect the other way counts as inactive or inconclusive.
SMILES,LmPK inh,RE007 growth inh,Giardia FBPA inh,Tb PYK inh,Cycloheximide cs,Shiga inhibitor
COC(=O)N/N=C/c1ccc(Oc2ccccc2)cc1,-11.4%,11.0%,-2.3%,-0.6%,46.4*,91.9*
COc1cc(CN2CCN(C(C)C)C(CCO)C2)ccc1OCc1ccccc1 (stereo unspecified),6.5%,-9.3%,0.4%,-5.3%,30.4*,69.9*
CC(C)(C)c1cc(C(C)(C)C)c2oc(=O)c(-c3nc4ccc(C(=O)O)cc4[nH]3)cc2c1,x,x,x,5.1%,x,x
COc1cc(OC)cc(C(=O)N2CCN(C3CCC(C)CC3)CC2)c1 (stereo unspecified),x,-11.5%,x,26.0%,x,x
COc1cccc(C2=NOC(C(=O)N3CCC4(CC3)OCCO4)C2)c1 (stereo unspecified),-26.5%,12.7%,7.1%,-5.0%,52.4*,96.5*
COc1ccccc1NC(=O)CSc1nnc(-c2ccoc2C)o1,x,12.3%,x,4.1%,x,x
O=C(N=C1c2ccccc2CN1c1cccc(Cl)c1)c1cccnc1,1.0%,5.2%,-4.5%,5.6%,33.5*,26.3*
Cc1ccc(C(=O)NCC(=O)OCC(=O)c2ccc(Br)s2)cc1,x,0.9%,x,1.7%,x,x
COc1cc(/C=N/NC(=O)c2nonc2C)ccc1O,14.1µM*,-0.3%,0.7%,-5.1%,29.3,63.2*
C/C(=C\C(=O)c1ccccc1)NCc1ccc(F)cc1,-0.7%,3.7%,-1.0%,0.6%,59.6*,109.8*
O=C(Cn1cc([N+](=O)[O-])cn1)N1CCCc2ccccc21,-2.6%,17.9%,1.4%,3.0%,28.3,52.6*
Cc1ccc(C2CN(C)C3(C(=O)Nc4ccccc43)C23COc2ccccc2C3=O)cc1 (stereo unspecified),7.9%,-6.6%,-6.4%,-3.4%,1.4,-13.8
CNc1ncc(C(=O)C(C)(C)C)s1,-2.8%,5.6%,5.8%,-4.1%,15.0,41.4
N/C(Cc1cccs1)=N\OC(=O)COc1ccccc1Cl,-5.7%,-5.2%,-3.8%,2.1%,59.7*,119.3*
O=C(COc1ccccc1Cl)Nc1ccc2c(c1)OCO2,2.6%,12.5%,1.5%,6.5%,41.8*,71.4*
COCCn1c(=NC(=O)C(C)(C)C)sc2cc([N+](=O)[O-])ccc21,-1.1%,2.4%,0.0%,1.5%,19.2*,9.3
Cc1ccccc1OCC(=O)Nc1ccc2c(c1)OCO2,2.2%,8.3%,4.3%,-11.3%,32.2*,157.0*
COc1cccc(CNC(=O)C2CCC(=O)N(CCc3cccc(F)c3)C2)c1 (stereo unspecified),-2.5%,-0.6%,x,-10.4%,2.3,13.3
CCCCN(CCCC)c1ncnc2nc[nH]c12,0.4%,-5.6%,0.8%,-16.5%,-2.9,-9.7
CCC(=O)Nc1ccccc1-c1nc2ccccc2n(CC(=O)c2ccc(C)c(C)c2)c1=O,x,x,x,-0.9%,x,x
Cc1cc(C)c(S(=O)(=O)Nc2ccc(C(N)=O)cc2)c(C)c1,2.4%,4.6%,-24.9%,2.6%,-4.2,-2.3
Cc1ccc(Cn2cc(SCC(=O)Nc3nccs3)c3ccccc32)cc1,2.0%,8.5%,6.4%,4.0%,24.1*,32.6
NC(=O)CSc1oc(-c2cccs2)nc1S(=O)(=O)c1ccc(Br)cc1,x,x,x,-3.4%,x,x
Brc1ccc(C2=NC(Cc3ccccc3)CO2)cc1 (stereo unspecified),-3.4%,9.7%,0.6%,0.7%,51.8*,77.3*
CCc1ccc2oc(-c3cc(N)ccc3Cl)nc2c1,-27.6%,15.8µM*,-8.7%,-2.5%,14.9*,20.8
SMILES,LmPK inh,RE007 growth inh,Giardia FBPA inh,Tb PYK inh,Cycloheximide cs,Shiga inhibitor
O=C(OCc1ccccc1)[C@@H]1COC(c2ccc(Br)cc2)=N1,x,x,-0.8%[89.2 µM],x,38.4*,+
Cc1csc(N/N=C/c2ccc([N+](=O)[O-])cc2)n1,2.4%,-16.1%,-16.5%,-4.4%,31.8*,67.4*
CCc1ccc(CNC(=O)CCn2c(=O)c3cccn3c3ccc(F)cc32)cc1,x,x,x,1.3%,x,x
Cc1cc(C)cc(NC(=O)[C@H](NC(=O)[C@@H]2Cc3ccccc3CN2)c2ccccc2)c1,3.3%,-18.9%,x,-2.3%,7.9,12.8
CC(C)NC(=O)C1COc2ccccc2O1 (stereo unspecified),-0.6%,7.7%,1.6%,3.0%,9.0,17.1
CC(=O)c1sc(NC(=O)C2COc3ccccc3O2)nc1C (stereo unspecified),-26.0%,-22.2%,4.7%,-7.8%,21.4*,35.7
COc1ccc2c(c1)CCc1c(C(=O)NCc3ccco3)noc1-2,1.7%,-2.2%,-5.7%,-2.3%,34.2*,66.8*
COc1ccc(CC(=O)Nc2ccc(-c3noc(-c4cc(OC)c(OC)c(OC)c4)n3)cc2)cc1,3.3%,16.0%,3.6%,3.8%,1.1,10.2
CC(C)(C)c1cc(NC(=O)Nc2ccc(Cl)cc2Cl)no1,3.4%,4.4%,-14.1%,-2.2%,19.0*,77.8*
CNC(=O)OCc1nc(SC2CCCCO2)n(C)c1COC(=O)NC (stereo unspecified),x,1.5%[18.4 µM],x,2.0%,x,x
COc1ccc(NC(=O)c2ccccc2NC(=O)CSc2ccc(C)cc2)cc1,4.4%,-8.4%,3.8%,0.5%,5.8,8.0
CCc1ccc(C(=O)NC2CCCCC2)s1,-1.2%,3.0%,-14.0%,-0.5%,53.4*,67.0*
CN(C)c1ccc(CC(=O)N2CCCCC2c2cc(C(=O)Nc3ccccc3)no2)cc1 (stereo unspecified),x,-13.3%,x,2.9%,x,x
Cc1cc(C)c2c(N)c(C(=O)C(C)(C)C)sc2n1,-1.1%,-4.3%,5.5%,-2.1%,-0.7,-12.0
COc1cc2ncc3c(-c4ccccc4)nn(CC(=O)NC4CCCCC4)c3c2cc1OC,x,x,x,1.3%,x,x
CCn1c(-c2ccco2)nc2ccccc21,-6.8%,-4.0%,-4.7%,-6.9%,26.4*,76.9*
COc1ccc2c(c1OC)C(=O)N1c3ccccc3SC21 (stereo unspecified),-3.6%,-3.1%,19.9%,-19.7%,35.3*,54.2*
c1ccc(COc2ccc(OCCCNC3CCCC3)cc2)cc1,-7.8%,1.2%,-7.1%,-6.5%,24.9*,53.2
CC(C)OC(=O)c1c(NC(=O)c2cccs2)sc2c1CCCC2,5.5%,3.1%,-0.1%,0.2%,5.0,36.4
CC(=C/c1ccco1)/C=N/N1CCN(c2ccccc2)CC1,15.8µM*,0.3%[3.69 µM],x,x,46.4*,86.4*
Cc1ccc(CNC(=O)COc2ccc(C)nc2[N+](=O)[O-])cc1,-1.0%,2.6%,15.6%,-6.2%,-2.7,-8.6
Fc1ccc(Oc2nc(-c3ccccn3)nc3ccccc23)cc1,-6.8%,-9.9%,-1.0%,1.7%,51.4*,67.3*

# Compound activity from PubChem.
